The record followed here is PubChem BioAssay (NCI).

Compounds without any hit were thinned out: in the full panel of roughly 83,000, 20% have a hit.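 48-hour exposure, single concentration, 96-well plates; percent growth endpoint where 0 means no net growth. Active: below 10.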 Unmarked numbers belong to inactive results. Activity calls are given as the source filed them.

Test systems include HCT-15 colon; SNB-75 CNS; SNB-19 CNS; U251 CNS; PC-3 prostate; SK-MEL-5 melanoma; LOX IMVI melanoma; SK-MEL-28 melanoma; SK-MEL-2 melanoma; EKVX NSCLC; SN12C renal; UO-31 renal; TK-10 renal; ACHN renal; CAKI-1 renal; CCRF-CEM leukemia; MOLT-4 leukemia; UACC-62 melanoma; A498 renal.
Common to all, as to test: NCI-60 one-dose screen, 48 h (100 = growth as untreated, 0 = no growth, -100 = all killed)
Holding throughout (conditions): 10 µM unless noted

On to `CC1(C)CC(=O)C2=C(C1)N(c1ccc(F)cc1F)C(N)=C(C#N)C2c1cc(Br)ccc1F` (stereo unspecified), for which the growth with HCT-15 colon is 93.8%; with SNB-75 CNS, 67.1%; with SNB-19 CNS, 85.8%; with U251 CNS it was 94.8%; in the assay with PC-3 prostate it was 76.8%; in the assay on SK-MEL-5 melanoma, 93%. Besides, the growth in the assay on LOX IMVI melanoma was 57.5%; in the assay with SK-MEL-28 melanoma it was 109%; in the assay with SK-MEL-2 melanoma it was 94%; with EKVX NSCLC, 94.8%; in the assay on SN12C renal, 96.6%; in the assay on UO-31 renal it was 81.3%. Further, the growth is 104% with TK-10 renal; 94.9% with ACHN renal; 92.4% in the assay on CAKI-1 renal; 91.8% with CCRF-CEM leukemia; 88.9% with MOLT-4 leukemia.
On to `CCOc1ccc(/C=N/Nc2cc(C)nc3ccc(Br)cc23)cc1`, for which the growth is 57.9% in the assay on HCT-15 colon; 99.9% in the assay with SNB-75 CNS; 99.7% with SNB-19 CNS; 77.5% with U251 CNS; 81.4% in the assay on PC-3 prostate; 84.9% in the assay on SK-MEL-5 melanoma. Also, the growth in the assay on UACC-62 melanoma is 90.5%; in the assay with LOX IMVI melanoma, 84.4%; in the assay with SK-MEL-28 melanoma, 91.6%; in the assay on SK-MEL-2 melanoma, 117%; with EKVX NSCLC, 83.5%; in the assay with SN12C renal, 82.6%. For the same compound, the growth with UO-31 renal was 73.4%; in the assay on TK-10 renal, 112%; with CAKI-1 renal, 95.2%; in the assay on CCRF-CEM leukemia, 38.9%; with MOLT-4 leukemia, 76.2%.
Turning to `CC(C)(C)[Si](C)(C)OC1[C@@H](O[Si](C)(C)C(C)(C)C)[C@@H](CNC(=O)NC(=O)CCl)O[C@H]1n1cnc2c(NC(=O)Nc3ccccc3)ncnc21` (stereo partly specified), the growth in the assay with HCT-15 colon was 37.5%; with SNB-75 CNS, -66.2% (active); in the assay on SNB-19 CNS it was 6.83% (active); in the assay with U251 CNS, -75.6% (active); in the assay with PC-3 prostate, -36.2% (active); in the assay on SK-MEL-5 melanoma it was -87.7% (active). Besides, the growth in the assay on LOX IMVI melanoma is -88.1% (active); with SK-MEL-28 melanoma it was -79.5% (active); with SK-MEL-2 melanoma, 42.7%; in the assay with EKVX NSCLC, -40.4% (active); with SN12C renal, -50.3% (active); in the assay with UO-31 renal, -75% (active). In addition, the growth in the assay with TK-10 renal was 105%; in the assay with ACHN renal it was -68.6% (active); in the assay with CAKI-1 renal, 37.9%; with A498 renal, 43.5%; in the assay on CCRF-CEM leukemia, -37.9% (active); in the assay with MOLT-4 leukemia, -43.8% (active).
For the compound `COc1cc2c(c(OC)c1OC)-c1ccc(NNC(=S)N(Cc3cccc(C[N+](Cc4cccc(CNC56CC7CC(CC(C7)C5)C6)c4)(Cc4cccc(CNC56CC7CC(CC(C7)C5)C6)c4)Cc4cccc(CN(C(=S)NNc5ccc6c(cc5=O)[C@@H](NC(C)=O)CCc5cc(OC)c(OC)c(OC)c5-6)C56CC7CC(CC(C7)C5)C6)c4)c3)C34CC5CC(CC(C5)C3)C4)c(=O)cc1[C@@H](NC(C)=O)CC2` (stereo partly specified), the growth in the assay with HCT-15 colon was 9.96% (active); in the assay with SNB-75 CNS, 31.7%; in the assay with SNB-19 CNS, 16%; in the assay on U251 CNS, 5.78% (active); with PC-3 prostate it was 12.2%; with SK-MEL-5 melanoma it was -94.2% (active). Moreover, the growth in the assay on UACC-62 melanoma is 15.5%; in the assay with LOX IMVI melanoma, -20.1% (active); with SK-MEL-28 melanoma, 33.3%; in the assay with SK-MEL-2 melanoma, -20.3% (active); in the assay with EKVX NSCLC, 44.7%; in the assay with SN12C renal, 12.2%. Further, the growth was 39.7% with UO-31 renal; 48.7% in the assay on TK-10 renal; 44.4% in the assay on ACHN renal; 29% with CAKI-1 renal; -5.83% (active) in the assay on A498 renal; -6.54% (active) in the assay on CCRF-CEM leukemia. In addition, the growth in the assay on MOLT-4 leukemia is -17% (active).
Take `O=C1Nc2cc(-c3cccc([N+](=O)[O-])c3)ccc2/C1=C/c1ccc[nH]1`: the growth with HCT-15 colon was 28%; with SNB-75 CNS it was 64.6%; with SNB-19 CNS, 101%; in the assay on U251 CNS, 98.8%; in the assay with PC-3 prostate, 86.8%; with SK-MEL-5 melanoma, 70.3%. Moreover, the growth in the assay on UACC-62 melanoma was 83.9%; in the assay with LOX IMVI melanoma, 90%; in the assay with SK-MEL-28 melanoma, 106%; in the assay on SK-MEL-2 melanoma it was 88.1%; with EKVX NSCLC, 29.8%; with SN12C renal, 101%. Moreover, the growth in the assay on TK-10 renal was 65.6%; in the assay with ACHN renal, 92.3%; with CAKI-1 renal it was 80.9%; in the assay on CCRF-CEM leukemia, 91.5%; in the assay with MOLT-4 leukemia, 97.4%.
For the compound `CN1CCC(=C(c2ccccc2)c2ccccc2)C(c2ccccc2)C1` (stereo unspecified), the growth in the assay on HCT-15 colon was 82.5%; with SNB-75 CNS it was 88%; in the assay with SNB-19 CNS it was 95.5%; in the assay on U251 CNS, 93.3%; in the assay on PC-3 prostate, 93.6%; with SK-MEL-5 melanoma it was 101%. Further, the growth was 97.1% in the assay with UACC-62 melanoma; 86% in the assay with LOX IMVI melanoma; 110% with SK-MEL-28 melanoma; 102% in the assay on SK-MEL-2 melanoma; 89% with EKVX NSCLC; 99.4% in the assay with SN12C renal. The growth in the assay with UO-31 renal is 84.9%; in the assay on TK-10 renal, 96.2%; in the assay with ACHN renal it was 93.1%; in the assay with CAKI-1 renal, 66.4%; with CCRF-CEM leukemia it was 105%; with MOLT-4 leukemia it was 92.1%.
